Assay outcomes: PubChem BioAssay, Broad Institute
TcdB inh – TcdB glycohydrolase inhibitors, primary screen, biochemical, single point, plate reader; Toxin B (Clostridioides difficile), P18177; TcdB glycohydrolase enzymatic assay; 350,000 tested, 0.24% active; inhibition, % at 9.99 µM; in the data active means inhibition above about 10%
FadD28 FP inh – inhibitors of FadD28 bisubstrate probe binding, primary screen, biochemical, fluorescence polarization, single point. Mycobacterium tuberculosis FadD28 fatty-acid-AMP ligase. inhibition, % at 12.5 µM. 360,000 tested, 0.22% active; in the data active means inhibition above about 8.5%, passing the limit was not always enough; inconclusive means no clear call, values can overlap the other calls
BH1578 lux ind – inducers of Vibrio cholerae quorum light production without autoinducers, primary screen, BH1578 luxS cqsA deficient, single point; V. cholerae BH1578 lux reporter, luminescence, 6 h; activation, % at 18.7 µM; 350,000 tested, 0.16% active; AID 588436, 2011; in the data active means activation mostly above about 9.7%, no sharp cut-off; inconclusive means no clear call, values can overlap the other calls; inactive means mostly below about 3.7%
Yp Topo-I inh – Yersinia pestis topoisomerase I inhibitors, primary screen, biochemical, cleavage product accumulation, plate reader, single point | DNA topoisomerase I (Yersinia pestis CO92) | Y. pestis Topo-I cleavage product accumulation | activity, % at 10 µM | 360,000 tested, 0.064% active; in the data active means activity above about 50%, passing the limit was not always enough; inconclusive means no clear call, values can overlap the other calls
BioA inh – M. tuberculosis BioA enzyme inhibitors, primary screen, biochemical, plate reader, single point, HTS; AID 602481, 2012; inhibition, % at 9.99 µM; purified M. tuberculosis BioA enzyme; 7,8-diaminopelargonic acid synthase BioA (Mycobacterium tuberculosis); 360,000 tested, 0.096% active; in the data active means inhibition above about 40%; inconclusive means no clear call, values can overlap the other calls
* hit, by the source's call; i = inactive; ? = inconclusive; · = not tested or not shown; ! = not active in a repeat. Shown are actives, neighbours in structure and some others; about 0.61% of the full set was active somewhere.

SMILES | TcdB inh | FadD28 FP inh | BH1578 lux ind | Yp Topo-I inh | BioA inh
C[C@H]1CN([C@@H](C)CO)C(=O)c2cc(NC(=O)Nc3ccc4c(c3)OCO4)ccc2O[C@H]1CN(C)S(C)(=O)=O | 1 | · | · | · | -1
COc1ccccc1OCC(=O)OCC(=O)NCCN1C(=O)CSC1=O | · | -1 | -2 | 6 | 0
COc1ccc(/C=N/n2c(-c3cc(C)[nH]n3)n[nH]c2=S)cc1OC | 11* | -5 | 0 | 2 | -2
Nc1cc(=O)[nH]c(SCC(=O)Nc2ccccc2Sc2ccc(Cl)cc2)n1 | 10* | -2 | 0 | 2 | ·
CCCn1c(N)c(C(=O)COC(=O)c2cccc(S(=O)(=O)N3CCOCC3)c2)c(=O)[nH]c1=O | 13* | 0 | i | 5 | 0
CC1CC(=O)N(c2ccc(NCCc3ccccc3)c([N+](=O)[O-])c2)C1=O (stereo not given) | 1 | 1 | -1 | 16 | -2
COc1ccc2c3c(n(C)c2c1)[C@@H](CO)N(C(C)=O)CC31CN(C(=O)c2cnccn2)C1 | 0 | · | · | · | ·
COC(=O)c1ccc(C23CC4(C2)[C@H](CN(Cc2ccc(C(F)(F)F)cc2)[C@@H]4c2ccccc2)C3c2ccc(Cl)nc2)cc1 (stereo not given in full) | 12* | · | · | · | ·
CC=Cc1ccc2n(c1=O)C[C@@H]1[C@@H](CO)[C@H](C(=O)NCCC)[C@H]2N1CCC(F)(F)F (mixture of isomers) | 1 | · | · | · | -1
CN(CC(=O)Nc1c(Cl)cccc1Cl)C(=O)c1cccc(-n2cccc2)c1 | -3 | -3 | -17 | 1 | ·
O=C(NCc1cccnc1)c1cc(C2CCCCN2S(=O)(=O)c2cccc3cccnc23)on1 (stereo not given) | 10* | -3 | 5 | 15 | 2
CCNC(=O)C[C@H]1CC[C@H]2[C@@H](COc3ccc(NC(C)=O)cc3C(=O)N2C)O1 | 8 | · | · | · | 0
C[C@H]1CN([C@@H](C)CO)C(=O)c2cccc(NC(=O)CCCCCC(=O)Nc3ccccc3N)c2O[C@H]1CN(C)C(=O)Nc1ccc(C(F)(F)F)cc1 | 1 | · | · | · | ·
O=C(O)C1C2CCC(C2)C1C(=O)NCCc1ccc(F)cc1 (stereo not given) | -1 | 1 | 0 | 2 | 0
Cc1ccc(N/N=C/c2c(O)n(-c3ccccc3)c(=O)[nH]c2=O)cc1 | 14* | -1 | 0 | 0 | 0
O=C(C[C@@H]1CC[C@@H]2[C@H](COC[C@H](O)CN2S(=O)(=O)c2ccccc2)O1)NCCN1CCCCC1 | -1 | · | · | · | 11
O=C(Nc1ccc2c(c1)OCCO2)c1cc2ccccc2o1 | 10* | -3 | 0 | 4 | 6
NC(=S)N=Nc1c(O)n(Cc2ccccc2)c2ccccc12 | 0 | -3 | 0 | 12 | 0
C[C@H]1CN([C@@H](C)CO)C(=O)Cc2cc(NS(=O)(=O)c3cn(C)cn3)ccc2O[C@H]1CN(C)Cc1ccc(-c2ccccc2)cc1 | 2 | · | · | · | ·
O=Nc1c(O)n(Cc2cccc(Cl)c2)c2ccccc12 | · | -12 | 30* | 23 | ·
COc1ccccc1CN1C[C@@H](C)[C@@H](OC)CN(C)C(=O)c2cc(NC(C)=O)ccc2OC[C@@H]1C | · | · | · | · | -4
CC(C)CN(C(=O)COC(=O)c1cc(=O)[nH]c2ccccc12)c1c(N)n(Cc2ccccc2)c(=O)[nH]c1=O | 1 | -3 | 0 | 21 | -1
Cn1c(SCC(=O)NNC(=O)Cc2ccccc2)nnc1-c1ccccc1 | · | -1 | 31* | -2 | ·
CCOc1ccc2oc(C(=O)OCC(=O)N(CC(C)C)c3c(N)n(Cc4ccccc4)c(=O)[nH]c3=O)c(C)c2c1 | 1 | -8 | -1 | 18 | -1
Oc1c(Br)cc(Br)c(/C=N/n2c(-c3ccccc3)n[nH]c2=S)c1Br | -3 | 25* | 0 | 0 | 0
Cc1ccc2oc3c(c(=O)c2c1)C(c1cccs1)N(CCCN(C)C)C3=O (stereo not given) | · | -6 | i | 5 | 59*
Cc1ccc(CSC2=Nc3ccccc3C3=NC(=O)CN23)cc1 | 1 | -2 | i | 157* | ·
O=[N+]([O-])c1ccc(/C=C/c2ccc3ccccc3n2)cc1 | 10* | -2 | 2 | 0 | -1
